PG9 Ab binder = binders of HIV-1 gp120 antibody PG9, primary screen, biochemical, TR-FRET; inhibition, % at 6.7 µM; TR-FRET gp120-PG9 antibody binding; AID 624416, 2012; HIV-1 gp120 / PG9 antibody interaction; hit rate 0.43% among 360,000; in the data active = inhibition above about 8.5%
sPLA2-III inh = human group III sPLA2 inhibitors, primary screen, biochemical, QFRET, BODIPY PC-A2 liposome substrate | Group 3 secretory phospholipase A2 (Homo sapiens), Q9NZ20 | QFRET BODIPY PC-A2 liposome hydrolysis, fluorescence | inhibition, % at 12.2 µM | hit rate 0.56% among 370,000 | AID 743126, 2013;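 active = inhibition above mean plus 3 SD of compounds lying within the high and low control bounds, cut at about 19% in these data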
Target sequence (Q9NZ20 whole entry, looked up): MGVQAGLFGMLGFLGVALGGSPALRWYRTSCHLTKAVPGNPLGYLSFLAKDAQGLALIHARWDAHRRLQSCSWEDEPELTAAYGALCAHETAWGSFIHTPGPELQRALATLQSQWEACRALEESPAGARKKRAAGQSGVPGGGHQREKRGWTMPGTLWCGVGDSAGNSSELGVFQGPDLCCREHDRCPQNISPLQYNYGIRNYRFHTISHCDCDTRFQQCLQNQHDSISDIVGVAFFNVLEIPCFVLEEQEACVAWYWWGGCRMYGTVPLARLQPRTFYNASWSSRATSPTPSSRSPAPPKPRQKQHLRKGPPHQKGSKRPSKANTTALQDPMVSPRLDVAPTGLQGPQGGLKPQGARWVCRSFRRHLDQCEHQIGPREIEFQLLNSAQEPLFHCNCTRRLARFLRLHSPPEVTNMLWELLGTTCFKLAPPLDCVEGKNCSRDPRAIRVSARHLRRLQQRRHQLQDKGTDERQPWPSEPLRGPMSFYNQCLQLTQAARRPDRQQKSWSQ
bovine MsrA act = bovine MsrA enzyme activators, primary screen, biochemical, absorbance, HTS; hit rate 0.3% among 360,000; purified bovine MsrA, absorbance read-out; activation, % at 10.6 µM; AID 602163, 2012; in the data active = activation above about 7.5%
MsrA inh = bovine MsrA enzyme inhibitors, primary screen, biochemical, absorbance, HTS | Methionine sulfoxide reductase A (Bos taurus) | purified bovine MsrA, absorbance read-out | inhibition, % at 15.5 µM | hit rate 0.75% among 360,000
rCAG binder = binders of r(CAG) RNA repeats, primary screen, biochemical, fluorescence | r(CAG) RNA repeat, TO-PRO-1 dye displacement fluorescence | inhibition, % at 3 µM | hit rate 1.3% among 370,000;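 active = inhibition above the plate cutoff, the mean of all test compounds on that plate plus 3 SD, cut at about 35% in these data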;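 note: higher means more dye released from RNA so lower well fluorescence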
MsrA conf = bovine MsrA inhibitors, retest, confirmation, biochemical, absorbance, HTS; shares compounds with MsrA inh; purified bovine MsrA, absorbance read-out; inhibition, % at 15.5 µM; hit rate 41% among 2,300;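 note: coupled to thioredoxin reductase with NADPH and selenocystamine and DMSO as substrate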
Large screens that a line does not name were inactive (follow-up assays come after a bar, where shown). Shown are actives, neighbours in structure and some others; about 3.2% of the full set was active somewhere. Cut-off read from the data, not from the text of the source, unless noted: active = inhibition above about 4.5%; inactive = the rest.

Cc1cccc(N2C(=O)C(O)=C(C(=O)c3cccs3)C2c2ccccc2)n1 (centres undefined)	none
Cc1c(C(=O)N/N=C/c2cccs2)nc2ccccn12	MsrA inh 6.6 | MsrA conf 6.4
COc1ccc(S(=O)(=O)c2ccc(O)cc2)cc1	none
CC1Cc2nc(SCC(=O)Nc3ccc4c(c3)OCCO4)n(C)c(=O)c2S1 (centres undefined)	MsrA inh 5.0 | MsrA conf inactive
N#C/C(=N\Nc1ccccc1)C(=N)N1CCOCC1	MsrA inh 5.1 | MsrA conf inactive
COc1ccc2cc(-c3[nH]ncc3CN3CCCC3c3nonc3C)ccc2c1 (centres undefined)	MsrA inh 33 | MsrA conf 26
CC(C)(C)c1ccc(S(=O)(=O)N2CCC(C(=O)NCC3COCCO3)CC2)cc1 (centres undefined)	none (no result: PG9 Ab binder, bovine MsrA act, MsrA inh)
CCCC[C@H](CCCc1ccc(F)cc1)CCC(=O)N(c1ccccc1)c1ccccc1	none (no result: PG9 Ab binder, bovine MsrA act, MsrA inh)
CCCC1S/C(=N/N=C/c2ccco2)NC1=O (centres undefined)	MsrA inh 4.7 | MsrA conf 6.6
COc1ccc2cc3cc(C(=O)NCCCN4CCOCC4)oc3nc2c1	MsrA inh 6.6 | MsrA conf inactive
COC(=O)[C@]12C[C@H](CC(=O)NCc3ccc(C)o3)C(=O)N(Cc3cccc4ccccc34)C1=C[C@H](C(C)(C)C)O[C@@H]2C	none (no result: PG9 Ab binder, bovine MsrA act, MsrA inh)
O=C(Nc1ccc2nc(-c3ccco3)[nH]c2c1)c1ccco1	MsrA inh 5.1 | MsrA conf inactive
COc1cccc(Nc2nc3ccccc3n3nnnc23)c1	MsrA inh 8.8 | MsrA conf 7.9
Cc1onc(-c2c(F)cccc2Cl)c1C(=O)Nc1nccs1	none
COc1ccc(S(=O)(=O)N(C)C[C@@H]2Oc3c(NC(=O)Nc4cccc5ccccc45)cccc3C(=O)N([C@@H](C)CO)C[C@H]2C)cc1	none (no result: PG9 Ab binder, bovine MsrA act, MsrA inh, rCAG binder)
COc1cc(OC)cc(C(=O)NC(=S)Nc2ccc(Cl)c(C(=O)O)c2)c1	none
COc1ccc(C2C(C(=O)N3CCC(C)CC3)CC(=O)N2c2ccc(OC)cc2)cc1 (centres undefined)	none (no result: PG9 Ab binder, bovine MsrA act, MsrA inh)
COc1cccc(/C=C2\SC(=O)N(CC(=O)NC3CCS(=O)(=O)C3)C2=O)c1 (centres undefined)	MsrA inh 4.8 | MsrA conf inactive
CCCNC(=O)C1(C)CCCN(Cc2noc(-c3c(C)noc3C)n2)C1 (centres undefined)	none
O=C(N/N=C/c1ccc([N+](=O)[O-])cc1)c1ccc(NS(=O)(=O)c2cccs2)cc1	MsrA inh 5.4 | MsrA conf 6.3
O=C(Cn1c(-c2cncs2)nc2ccccc21)NC1CCCCC1	none (no result: PG9 Ab binder, bovine MsrA act, MsrA inh)
CCN(CC)C(=O)c1ccc2nc3ccccc3nc2c1	MsrA inh 5.6 | MsrA conf inactive
C=CCOC(=O)N[C@@H](c1cccc(OC)c1)[C@@H](C)/C=C/CC(=O)O	none (no result: PG9 Ab binder, bovine MsrA act, MsrA inh)
CC1(C)OC(=O)C(=NNc2ccc(C(=O)O)cc2)C(=O)O1	MsrA inh 4.8 | MsrA conf inactive
CCC[C@H]1[C@@H](NC(=O)C#Cc2ccccc2)CC[C@@]23CCCN2C(=O)CCC[C@@H]13	none (no result: PG9 Ab binder, bovine MsrA act, MsrA inh, rCAG binder)
COCCCN1C(=O)[C@H](CC(=O)NCc2cccc3ccccc23)[C@]2(C(=O)OC)CCCCC=C12	none (no result: PG9 Ab binder, bovine MsrA act, MsrA inh)
COc1ccccc1-n1c(C)cc(/C=C2\C(=N)N3N=C(CC(=O)N4CCOCC4)SC3=NC2=O)c1C	MsrA inh 5.3 | MsrA conf inactive
CCOC(=O)Cc1nc(N2CCN(C(=O)C3CCCO3)CC2)c2c(C)c(C(=O)OCC)sc2n1 (centres undefined)	none (no result: PG9 Ab binder, bovine MsrA act, MsrA inh)
CCOC(=O)Cc1csc(NC(=O)/C=C/c2ccco2)n1	MsrA inh 7.8 | MsrA conf 4.6
O=C(N/N=C/c1cccn1-c1ccc(O)cc1)c1cccc2ccccc12	MsrA inh 5.2 | MsrA conf inactive
O=S1(=O)c2ccc(N3CCN(Cc4ccccc4F)CC3)cc2Oc2ccccc2CN1Cc1cn(Cc2ccc(C(F)(F)F)cc2)nn1	none (no result: PG9 Ab binder, bovine MsrA act, MsrA inh)
O=c1/c(=C/c2ccccn2)sc2n1CN(c1ccccc1)CN=2	MsrA inh 4.8 | MsrA conf inactive
c1ccc(N=Nc2cn[nH]c2-c2ccco2)cc1	MsrA inh 6.9 | MsrA conf inactive
CCn1c2ccccc2c2cc(NC(=O)COC(=O)c3cccc(F)c3F)ccc21	none (no result: PG9 Ab binder, bovine MsrA act, MsrA inh)
CCC(=O)Nc1ccc(C(=O)N/N=C/c2c(C)[nH]c3ccccc23)cc1	MsrA inh 6.5 | MsrA conf 4.9
COC(=O)Cn1c2ccccc2c2nc3ccccc3nc21	MsrA inh 6.7 | MsrA conf 5.3
O=C(NN=Cc1ccc(OC(F)F)cc1)c1ccc(NS(=O)(=O)c2cccs2)cc1	MsrA inh 5.5 | MsrA conf inactive
Cc1ccc(-c2c(C(=O)NC3CCCC3)oc(=O)c3ccccc23)cc1	none (no result: PG9 Ab binder, bovine MsrA act, MsrA inh)
O=S(=O)(N/N=C\c1ccc(-c2ccccc2Cl)o1)c1ccccc1	MsrA inh 4.9 | MsrA conf inactive
CC(C)CN1C(=O)C[C@]2(C(=O)N(C)c3ccc(NS(=O)(=O)C4CC4)cc32)C1c1ccccc1 (some centres undefined)	none (no result: PG9 Ab binder, bovine MsrA act, MsrA inh)
O=C(NNC(=S)Nc1cccc(C(F)(F)F)c1)c1ccncc1	MsrA inh 4.8 | MsrA conf inactive
Cc1cc(C(=O)N/N=C/c2c(C)n(C)c3ccccc23)n[nH]1	MsrA inh 6.9 | MsrA conf inactive
O=C1c2ccccc2C(c2nnnn2Cc2ccccc2)N1Cc1cccnc1 (centres undefined)	none
CCOC(=O)CC[C@H](NC(=O)Cn1cnc(C(=O)Nc2ccc(C)c(C)c2)n1)C(=O)OCC	none
Cc1ccc(Nc2ccc(C(F)(F)F)cc2[N+](=O)[O-])cc1	MsrA inh 10.0 | MsrA conf 17.5
COc1ccc(-c2cc(C(F)(F)F)nc(SCC(=O)N(C)Cc3cn(C)nc3C)n2)cc1OC	MsrA inh 6.0 | MsrA conf inactive
O=S(=O)(c1c(Cl)cc(Br)cc1Cl)N1CCN(C(=S)NC2CC2)CC1	none
Nc1ccc(O)c2c1C(=O)c1ccccc1C2=O	none
Nc1cc(N)nc(SCC(=O)NCCC2=CCCCC2)n1	none
COc1cc(/C=C(/C(=O)c2cccs2)c2nc3ccccc3[nH]2)cc(OC)c1O	MsrA inh 5.5 | MsrA conf inactive
O=c1cc(-c2ccc(O)cc2)oc2cc(O[C@@H]3O[C@H](CO)[C@@H](O)[C@H](O)[C@H]3O[C@@H]3OC[C@](O)(CO)[C@H]3O)cc(O)c12	MsrA inh 5.3 | MsrA conf inactive
O=C(NC1CC1c1ccccc1)N1CCC(c2nc3ccc(Cl)cc3[nH]2)CC1 (centres undefined)	none (no result: PG9 Ab binder, bovine MsrA act, MsrA inh)
COc1ccc(S(=O)(=O)/N=C2\C=C(Nc3ccc(O)cc3)C(=O)c3ccccc32)cc1	MsrA inh 34.8 | MsrA conf 33.5
CCN1CCCC1CNC(=O)Cn1nc(C)n2c(cc3cc(F)ccc32)c1=O (centres undefined)	MsrA inh 25 | MsrA conf inactive
COc1ccc(C(C(=O)N(C)C2CCCC2)N(Cc2ccc(F)cc2)C(=O)c2csc(N3CCOCC3)n2)cc1OC (centres undefined)	none (no result: PG9 Ab binder, bovine MsrA act, MsrA inh)
CCCN1C(=O)SC(CC(=O)Nc2ccccc2)C1=O (centres undefined)	none

Assay outcomes: PubChem BioAssay, The Scripps Research Institute Molecular Screening Center
